The source made the active and inactive calls. Unless noted, the rule behind the calls is not given here.
How the values were obtained:
[1] = tested on: Wnt5a (protein binding on small-molecule microarray); assay: small molecules binding Wnt5a protein – biophysical, small-molecule microarray, 635/667 nm fluorescence, primary screen (AID 1142); conditions: 635 nm fluorescence, higher = more signal;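 note: fluorescence read at 667 nm with signal to noise per printed feature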
[2] = ATP-based viability of Huh7 replicon cells – cell-based, CellTiter-Glo luminescence, basal, 48 h, cytotoxicity control for HCV replication inhibitor project, primary screen (AID 1143); conditions: higher = more signal, called active from +8 up or from −8 down;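 note: Huh7 hepatoma cells carrying a hepatitis C replication reporter with no stimulus; test concentration not given here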
[3] = Pseudomonas biofilm growth suppression – PAO1 strain, BacTiter-Glo luminescence, LB-PBS, primary screen (AID 1144); conditions: P. aeruginosa PAO1 biofilm, 12 h, higher = more signal
[4] = basal CRE-LacZ reporter activity in PC12 – cell-based, unstimulated, primary screen (AID 1145); conditions: no forskolin, luminescence, 4.5 h, higher = more signal, called active from +8 up or from −8 down
[5] = forskolin-driven CRE-LacZ activity in PC12 – cell-based, CRE-LacZ reporter, forskolin-stimulated, primary screen (AID 1146); conditions: luminescence, 4.5 h, higher = more signal, called active from +8 up or from −8 down;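 note: PC12 cells with 6xCRE LacZ reporter stimulated by forskolin 10 µM; beta-galactosidase reporter signal reflecting CREB driven transcription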
[6] = target: Streptavidin (Streptomyces avidinii) (UniProt P22629); assay: compounds binding control protein streptavidin – biophysical, small-molecule microarray, 635/667 nm fluorescence, artefact control for SMM compound annotation, primary screen (AID 1147); conditions: higher = more signal;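 note: signal reflects streptavidin binding to arrayed compounds as a control protein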
Chain of Streptavidin (Streptomyces avidinii) (P22629 whole entry, looked up): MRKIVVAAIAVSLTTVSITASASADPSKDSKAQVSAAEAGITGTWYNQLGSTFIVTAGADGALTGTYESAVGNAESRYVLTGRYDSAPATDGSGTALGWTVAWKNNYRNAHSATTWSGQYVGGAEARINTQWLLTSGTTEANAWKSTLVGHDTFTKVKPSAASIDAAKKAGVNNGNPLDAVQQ

[7] = probe aInhba binding on compound microarray – biochemical, small-molecule microarray, 635/667 nm fluorescence, primary screen (AID 1148); conditions: higher = more signal;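 note: score merges 667nm spot fluorescence with signal-to-noise for antibody binding to printed compounds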
Torsin-1A (Homo sapiens) [8] = target: Torsin-1A (Homo sapiens) (UniProt O14656); assay: TOR1A wild-type binding on microarray – cell lysate, small-molecule microarray, lysate, 635/667 nm, primary screen (AID 1149); conditions: COS7 hTOR1A-WT lysate, 635 nm fluorescence, higher = more signal
Chain of Torsin-1A (Homo sapiens) (O14656 whole entry, looked up): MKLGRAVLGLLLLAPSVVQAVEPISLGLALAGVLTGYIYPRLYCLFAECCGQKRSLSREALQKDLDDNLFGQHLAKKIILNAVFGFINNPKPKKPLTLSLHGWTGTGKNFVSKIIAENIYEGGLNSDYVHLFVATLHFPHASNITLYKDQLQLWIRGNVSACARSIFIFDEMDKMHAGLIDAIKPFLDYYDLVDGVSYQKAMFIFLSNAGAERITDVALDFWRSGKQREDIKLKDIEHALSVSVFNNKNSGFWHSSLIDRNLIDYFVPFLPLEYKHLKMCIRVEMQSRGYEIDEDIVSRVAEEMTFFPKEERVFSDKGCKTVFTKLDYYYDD

Torsin-1A (Homo sapiens) [9] = target: Torsin-1A (Homo sapiens) (UniProt O14656); assay: torsin A mutant lysate binding on microarrays – cell lysate, small-molecule microarray, COS7 lysate, 635/667 nm fluorescence, primary screen (AID 1150); conditions: COS7 hTOR1A mutant lysate, 635 nm fluorescence, higher = more signal;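 note: score pools 667 nm emission and signal to noise measuring lysate protein binding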
[10] = tested on: Sonic hedgehog protein (Shh); assay: Sonic hedgehog microarray binding compounds – biochemical, small-molecule microarray, 635/667 nm fluorescence, primary screen (AID 1151); conditions: 635 nm fluorescence, higher = more signal;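 note: Shh protein binding to compounds spotted on small-molecule microarray slides; score combines spot fluorescence intensity with signal-to-noise across triplicate slides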

| SMILES | composite z-score [1] | z-score [2] | z-score [3] | z-score [4] | z-score [5] | composite z-score [6] | composite z-score [7] | composite z-score (Torsin-1A (Homo sapiens) [8]) | composite z-score (Torsin-1A (Homo sapiens) [9]) | composite z-score [10] |
| --- | --- | --- | --- | --- | --- | --- | --- | --- | --- | --- |
| CCCCC(=C=CC[C@H](O)c1cccc(OCCO)c1)C[C@H](O)c1ccccn1 | 0.11 | -2.42 (inactive) | -0.478 (inactive) | 0.685 (inactive) | -0.738 (inactive) | 0.329 | -0.101 | 0.147 | 0.704 | 0.577 |
| O=C1NC(=O)C2C1C=CC(C(O)c1ccc(I)cc1)N2Nc1ccc(Cl)cc1Cl (stereo not given) | 0.372 | -1.58 (inactive) | -1.74 (inactive) | 1.77 (inactive) | -0.299 (inactive) | 1.34 | 0.337 | 0.0137 | 0.303 | -0.366 |
| CC(C)(C)OC(=O)CC[C@@]1(C(=O)N2CCCCC2)N=C(c2ccc(OCCCO)cc2)O[C@@H]1c1ccccc1 | 0.94 | -2.99 (inactive) | -0.34 (inactive) | 1.66 (inactive) | 0.127 (inactive) | 1.82 | 0.283 | 0.766 | 0.912 | -0.45 |
| [N-]=[N+]=NCc1ccccc1[C@H]1OC(c2ccc(OCCCO)cc2)=N[C@@]1(Cc1ccccc1)C(=O)N1CCCCC1 | 1.5 | -5.29 (inactive) | 0.437 (inactive) | -0.16 (inactive) | 0.357 (inactive) | 0.733 | 0.204 | 0.178 | 0.392 | 0.413 |
| O=C(O)[C@@]1(CCS(=O)(=O)c2ccccc2)N=C(c2ccc(OCCCO)cc2)O[C@H]1c1ccccc1 | -0.111 | -0.798 (inactive) | 0.0288 (inactive) | -0.23 (inactive) | -0.324 (inactive) | 1.34 | 0.102 | 1.43 | 1.79 | -0.338 |
| COC(=O)[C@@]1(Cc2ccc(F)cc2)[C@H]2c3cc(C(=O)N(C)C)n(Cc4cc(C)n(C)n4)c3C[C@H]2CN1C(=O)c1ccccc1 | 0.692 | -0.617 (inactive) | -0.0119 (inactive) | 0.779 (inactive) | 0.455 (inactive) | 0.678 | 0.302 | 0.149 | 0.0322 | 0.303 |
| COC(=O)[C@@]1(Cc2ccc(OC)cc2)[C@H]2c3cc(C(=O)N4CCCC4)n(Cc4nc5ccccc5[nH]4)c3C[C@H]2CN1C(=O)c1ccccc1 | 0.704 | -2 (inactive) | 0.848 (inactive) | -0.182 (inactive) | 0.147 (inactive) | 1.78 | 0.802 | 0.0984 | 1.7 | -0.245 |
| O=C1C2C=CC(C(O)c3ccc(-c4ccccc4)s3)N(Nc3ccccc3)C2C(=O)N1c1ccccc1 (stereo not given) | 0.155 | -0.514 (inactive) | -1.25 (inactive) | 0.0569 (inactive) | 0.117 (inactive) | 0.908 | 0.0183 | -0.499 | 1.21 | 0.0134 |
| COCCCNC(=O)[C@@]1(Cc2ccccc2CN=[N+]=[N-])N=C(c2ccc(OCCCO)cc2)O[C@H]1c1ccccc1CN=[N+]=[N-] | 1.08 | -5.48 (inactive) | -1.5 (inactive) | 0.76 (inactive) | -1.68 (inactive) | 0.521 | -0.0195 | 0.0552 | 0.511 | -0.933 |
| O=C1O[C@H](c2ccccc2)[C@H](c2ccccc2)N2[C@H]1[C@@H](C(=O)N1CCN(c3ncccn3)CC1)[C@]1(C(=O)Nc3ccc(C#CC4=CCCCC4)cc31)[C@H]2c1ccccc1OCCO | 0.406 | -3.34 (inactive) | -0.869 (inactive) | -0.581 (inactive) | -0.111 (inactive) | 0.895 | 0.772 | 0.0637 | 0.0096 | 1.79 |
| NC(=O)NCC#Cc1ccc2c(c1)[C@]1(C(=O)N2)[C@H](C(=O)O)[C@H]2C(=O)O[C@H](c3ccccc3)[C@H](c3ccccc3)N2[C@@H]1c1ccc(O)cc1 | -0.0543 | 0.164 (inactive) | -0.36 (inactive) | 0.892 (inactive) | -0.89 (inactive) | 1.48 | 0.174 | -0.359 | -0.245 | 1.02 |
| CN1C(=O)C2C=CC(C(O)c3ccc(F)cc3)N(N(c3ccccc3)c3ccccc3)C2C1=O (stereo not given) | -0.0512 | 0.319 (inactive) | -0.0417 (inactive) | -0.708 (inactive) | 0.677 (inactive) | 0.453 | 0.0047 | -0.182 | 0.361 | -0.647 |
| O=C1C2C=CC(C(O)c3ccc4c(c3)OCO4)N(Nc3ccc([N+](=O)[O-])cc3)C2C(=O)N1c1ccccc1 (stereo not given) | -0.0509 | -0.954 (inactive) | 0.105 (inactive) | -0.116 (inactive) | -0.222 (inactive) | 0.145 | -0.0178 | -0.0053 | 0.17 | -0.199 |
| CCCC=C(CCC)[C@@H](NS(=O)(=O)c1ccc(Cl)cc1)c1ccc(C(=O)OC)cc1 | -0.16 | -0.296 (inactive) | -0.382 (inactive) | -0.179 (inactive) | -0.146 (inactive) | 0.997 | -0.0011 | 0.771 | 1.38 | -0.562 |
| C=C(CCCC)/C(=C/C[C@@H](OC(C)=O)c1ccccc1OCCO)c1cc(C(=O)OC)ccc1OC | -0.115 | -0.774 (inactive) | -0.341 (inactive) | 16 (active) | -1.14 (inactive) | -0.478 | -0.15 | 0.0851 | 0.0547 | 0.566 |
| C=C(CCCC)/C(=C/C[C@H](OC(C)=O)c1ccc(OCCO)cc1)c1cnc2ccccc2c1 | 0.0824 | -1.76 (inactive) | -0.829 (inactive) | 2.59 (inactive) | 1.08 (inactive) | 0.535 | -0.0087 | 1.27 | 0.671 | 1.8 |
| COC(=O)[C@@]1(Cc2ccccc2)[C@H]2c3cc(C(=O)N4CCCC4)n(Cc4ccc(O)c(OC)c4)c3C[C@H]2CN1C(=O)c1ccccc1 | 0.343 | -2.34 (inactive) | 0.633 (inactive) | 2.5 (inactive) | 0.333 (inactive) | 0.211 | 0.198 | -0.0034 | 0.0381 | -1.39 |
| CCCC[C@H]1C[C@@H]1[C@@H]1N(P(=O)(c2ccccc2)c2ccccc2)C[C@@](O)(c2ccccc2)CC12CC2 | -0.0443 | -3.13 (inactive) | 0.922 (inactive) | -0.185 (inactive) | 1.18 (inactive) | 1.15 | 0.108 | -0.318 | 0.409 | -1.02 |
| O=c1cccc(-c2ccccc2Cl)o1 | -0.196 | -0.759 (inactive) | 0.387 (inactive) | 0.285 (inactive) | 0.556 (inactive) | 0.423 | 0.115 | 0.64 | 0.112 | 0.322 |
| CCCCN1CC=CC23O[C@@H]4C=CCOC(=O)[C@@H]4[C@H]2C(=O)N(CCCCCCO)[C@@H]3C1=O (stereo not given in full) | -0.575 | 0.205 (inactive) | 1.05 (inactive) | -0.0899 (inactive) | 1.12 (inactive) | -1.35 | -0.249 | -0.873 | -0.748 | -0.711 |
| CCCC1(C(=O)OC)C=C2C(=C(c3ccccc3)C(=O)C2C)CN1 (stereo not given) | 0.256 | -0.752 (inactive) | 0.153 (inactive) | -0.375 (inactive) | 0.966 (inactive) | 0.312 | 0.27 | 0.52 | 0.0656 | -0.599 |
| CC(C)[Si](C#C[Si](C(C)C)(C(C)C)C(C)C)(O[C@H](C)c1cn(Cc2ccccc2)nn1)C(C)C | 0.0406 | -0.182 (inactive) | -0.324 (inactive) | -0.0848 (inactive) | -0.624 (inactive) | 1.32 | -0.0405 | 0.709 | 0.5 | 0.372 |
| CC(C)=CCCC(C)=CC(O)C1C=CC2C(=O)N(c3ccccc3)C(=O)C2N1Nc1ccc(C(C)C)cc1 (stereo not given) | 0.15 | -0.11 (inactive) | -0.603 (inactive) | 0.44 (inactive) | 0.204 (inactive) | 1.33 | -0.0087 | -0.728 | -0.151 | -0.309 |
| COc1ccc(NC(=O)O[C@H]2[C@H](OC(=O)c3cc4ccccc4[nH]3)[C@@H](OC(=O)c3cc4ccccc4[nH]3)[C@@H](OC)O[C@@H]2CO)cc1 | 0.147 | -4.18 (inactive) | -1.65 (inactive) | 1.84 (inactive) | -1.1 (inactive) | -0.342 | -0.0044 | -0.0863 | 0.291 | 0.593 |
| Cc1ccc(S[C@]2(C(=O)O)CC(=O)N(Cc3ccccc3C(F)(F)F)[C@@H]2c2ccc(CO)cc2I)cc1 | 0.192 | -1.03 (inactive) | 0.586 (inactive) | -0.619 (inactive) | 1.81 (inactive) | -0.584 | -0.193 | -0.46 | 1.98 | 0.0365 |
| C=CC1c2cc(O)c(OC)cc2CCN1Cc1cccc(OC(F)(F)F)c1 (stereo not given) | -0.415 | -2.49 (inactive) | 0.0435 (inactive) | -0.527 (inactive) | 1.28 (inactive) | 0.577 | -0.152 | -1.1 | 0.88 | 0.12 |
| C=CCOC(=O)[C@H]1[C@@H]2C(=O)O[C@@H](c3ccccc3)[C@@H](c3ccccc3)N2[C@@H](c2ccc(OCCOC(=O)[C@@H]3C[C@@H]4C(=O)N5CCC[C@H]5C(=O)N4[C@@H]3c3cccc(OCCO)c3)cc2)[C@]12C(=O)Nc1ccc(I)cc12 | 0.535 | -0.402 (inactive) | -0.615 (inactive) | 0.423 (inactive) | -0.633 (inactive) | 0.763 | 0.944 | 0.821 | 0.573 | 2.18 |
| C=CCN(Cc1ccccc1)C(=O)C(c1cccs1)N(C(=O)/C=C\C(=O)O)c1ccc(CCOCCO)cc1 (stereo not given) | -0.913 | -0.0564 (inactive) | -1.75 (inactive) | -0.0737 (inactive) | -0.771 (inactive) | -1.82 | -0.133 | -2.08 | -2.48 | -0.595 |
| CC(C)[C@@H](C(=O)O)n1cc(C2(O)CCCCC2)nn1 | 0.265 | -0.671 (inactive) | -0.78 (inactive) | -0.23 (inactive) | -0.669 (inactive) | 0.306 | -0.101 | -0.0244 | 0.404 | 0.151 |

Reference: PubChem BioAssay
